From PubChem BioAssay
GLP1R ag: activates the human GLP-1 receptor. AID 624172. HEK293 GLP-1R CRE-luciferase, luminescence, 4-6 h; cells express a hypersensitive GLP-1R form. 0.007% of 380,000 active. Potency, µM (top dose mostly 45.6 µM), usual class: activators. P43220
Target sequence (P43220 whole entry, looked up): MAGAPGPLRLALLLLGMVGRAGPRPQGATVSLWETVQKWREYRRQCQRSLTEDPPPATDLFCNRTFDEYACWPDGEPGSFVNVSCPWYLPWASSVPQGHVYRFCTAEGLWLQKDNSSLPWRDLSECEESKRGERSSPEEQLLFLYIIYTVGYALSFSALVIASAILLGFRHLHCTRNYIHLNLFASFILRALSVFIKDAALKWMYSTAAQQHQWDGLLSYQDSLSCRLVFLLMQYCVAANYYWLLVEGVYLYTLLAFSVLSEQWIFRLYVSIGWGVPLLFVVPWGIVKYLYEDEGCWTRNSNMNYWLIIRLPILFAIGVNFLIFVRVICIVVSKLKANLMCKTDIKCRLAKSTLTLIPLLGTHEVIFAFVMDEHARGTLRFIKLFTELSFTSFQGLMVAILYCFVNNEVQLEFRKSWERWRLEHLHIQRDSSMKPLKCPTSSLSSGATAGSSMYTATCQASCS
HEK293 tox: cytotoxicity in counter-screen for GLP-1R inverse agonists; HEK293 cAMP-luciferase reporter cells, luminescence, 24 h; 0.13% of 410,000 active; Potency, µM (titrated, usually from 38.3 µM), most hits filed as inhibitors;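 also: loss of luciferase light is scored as toxicity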
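Step one: seed cells (200 cells/uL, DMEM with 10% Nu serum, 1% pen-strep). Step two: 12-hour incubation at 37 deg C. Step three: pin 23 nL compound, incubate 24 hr. Step four: add luciferase reagent, read luminescence 12 min later.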
BRCA1 expr up: activators of BRCA1 expression; MCF7-BRCA1-FFLuc reporter, luminescence, 48 h; response scale: scaled: vehicle 0%, 10 µM genistein 100%; Potency, µM (titrated, usually from 46.1 µM), hits mostly activators; 1.1% of 380,000 active; AID 624202; also: nearly all actives have a fitted effect of over 80% in size
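Using MCF7 cells harboring a BRCA1 firefly luciferase reporter, plated 2 h before compound pinning, the screen measured luminescence after 48 h incubation. Responses were normalized to DMSO and 10 microM genistein, then fitted for concentration-effect.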
GLP-1R inv ag: inverse agonists of human GLP-1 receptor | P43220 | HEK293 GLP-1R CRE-luciferase, luminescence, 24 h; GLP-1R form is constitutively active | Potency, µM (top dose mostly 38.3 µM), usual class: inhibitors | 1.6% of 410,000 active; also: nearly all actives have a fitted effect of over 55% in size
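GLP-1R inverse agonism mode: basal reporter luminescence in engineered HEK293 cells measured after one day of compound exposure at 37 deg C, with a 12 min room-temperature detection step.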
Integrin act MD: activators of alpha7 integrin expression for muscular dystrophy; AID 624291; 0.064% of 350,000 active; alpha7betagal myoblasts, beta-gal FDG fluorescence, 48 h; Potency, µM (highest dose often 38.3 µM), hits mostly activators; also: nearly all actives have a fitted effect of over 60% in size
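alpha7betagal+/- myoblasts (passage 13, 250/well) treated 48 h at 37C with compounds at 1:260 dilution of DMSO stock. Lysed, then beta-galactosidase activity read as FDG fluorescence (ex 480/em 540) after 30 min, with pre-read for autofluorescence.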
Large screens that a line does not name were inactive. The list is not random: actives were taken first. Their share in the collection is about 2.7%. Calls follow the shape of the dose curve; as a rule, active = well fitted curve in the direction sought with a large enough effect; inconclusive = small, poorly fitted or top-dose-only effect, or another doubt; inactive = no such curve, though single readings can be large; an effect the other way counts as inactive or inconclusive.

Cn1nnnc1SCCNCc1ccc(OCc2ccc(Cl)cc2)cc1	none (no result: Integrin act MD)
O=C(Nc1nccs1)c1cc(-c2ccco2)nc2ccccc12	none
COc1ccc(Nc2ncnc3c2c(C)c(C)n3CCCN(C)C)cc1	GLP-1R inv ag 11µM
O=C(NCc1ccc(F)cc1)C(=O)NCC(c1ccco1)S(=O)(=O)c1cccs1 (configuration not stated)	none (no result: GLP1R ag, BRCA1 expr up, Integrin act MD)
COc1ccccc1/C=C/C=N/NC(=O)c1ccccn1	BRCA1 expr up 5.01µM
Cc1cc(C)c(CN2CCN(C(=O)Cn3cnc4c(OCc5ccccc5)ncnc43)CC2)c(C)c1	GLP-1R inv ag 6.31µM
Cc1cccc(Nc2c3c(nc4nncn24)CCC3)c1C	none (no result: GLP1R ag, BRCA1 expr up, Integrin act MD)
N/C(=N\OC(=O)CCCc1ccccc1)c1ccccn1	BRCA1 expr up 11µM
Cc1ccc(CN2CCN(CCCn3cnc4c(OCc5ccccc5)ncnc43)CC2)cc1	GLP-1R inv ag 8.91µM
Cc1c(C(=O)N2C[C@@H](C)O[C@@H](C)C2)oc2c(F)cccc12	BRCA1 expr up 11µM
COC(=O)[C@@]12C[C@@H](CC(=O)NCc3ccccc3)C(=O)N(Cc3ccccc3)C1=CCC(C)(C)C2	GLP-1R inv ag 11.2µM (no result: GLP1R ag, BRCA1 expr up, Integrin act MD)
CCC(=O)Nc1ccccc1C(=O)OCC(=O)c1ccccc1	BRCA1 expr up 2µM
CN(C)c1ccc(N=Nc2ccc3ncccc3c2)cc1	none
Oc1oc(-c2ccccc2)nc1C=NCc1ccccc1	BRCA1 expr up 10µM
O=C(Cn1c(=O)oc2cc(S(=O)(=O)N3CCCCC3)ccc21)NCc1ccc(Cl)cc1	GLP-1R inv ag 13µM (no result: GLP1R ag, Integrin act MD)
O=C(C[n+]1ccccc1Br)c1ccc(F)cc1	none (no result: GLP1R ag, HEK293 tox, GLP-1R inv ag, Integrin act MD)
CCOc1ccc(S(=O)(=O)N2CCN(c3cccc(C(F)(F)F)c3)CC2)cc1OCC	none (no result: GLP1R ag, BRCA1 expr up, Integrin act MD)
CCO[C@H]1OC(C(=O)N2CCN(Cc3ccccc3)CC2)=C[C@@H](C2CCCCC2)[C@@H]1CCCO	GLP-1R inv ag inconclusive
Cc1cc(NC(=O)NC(=O)c2ccccc2)no1	BRCA1 expr up 5.01µM
COc1ccc(OCc2ccc(/C=N\NC(=O)c3sccc3C)o2)cc1	BRCA1 expr up 12.6µM
OC(CNCc1ccc(-c2ccccc2)cc1)c1ccccc1 (configuration not stated)	GLP1R ag inconclusive, HEK293 tox inconclusive, GLP-1R inv ag 10µM
Cc1ccc(NC(=O)C2CCC(CNS(=O)(=O)c3ccc4c(c3)CCCC(=O)N4)CC2)cc1F (configuration not stated)	none (no result: GLP1R ag, Integrin act MD)
CCOC(=O)N1CCN(C(=O)c2ccc3[nH]c(C)c(C)c3c2)CC1	none
COc1ccc(CCN(C)CC(O)COC(c2ccc(F)cc2)c2ccc(F)cc2)cc1OC (configuration not stated)	HEK293 tox inconclusive, GLP-1R inv ag 5.01µM
O=C(c1ccc2c3n(nc2c1)-c1ccccc1CO3)N1CCCCC1	BRCA1 expr up inconclusive, GLP-1R inv ag inconclusive
Cc1[nH]c2ccccc2c1/C=N/NC(=O)c1cccc(S(=O)(=O)Nc2cccc(C(F)(F)F)c2)c1	HEK293 tox inconclusive, GLP-1R inv ag 13µM
CC(Sc1nc2sc3c(c2c(=O)n1-c1ccccc1)CCCC3)C(=O)O (configuration not stated)	none
c1ccc2nc(N3CCCC3)c(N3CCCCC3)nc2c1	GLP-1R inv ag 11.2µM
Nc1nonc1C(=O)NCCNCc1cccc(Cl)c1Cl	none (no result: Integrin act MD)
CCc1ccc(-c2cc(C)no2)cc1S(=O)(=O)N1CCC(C)CC1	GLP-1R inv ag inconclusive
Cc1cc(NC(=O)c2ccc(Cl)cc2)no1	BRCA1 expr up 3.98µM
O=S(=O)(c1cccc(C(F)(F)F)c1)N1CCC(c2cc(-c3cccc4ccccc34)n[nH]2)CC1	GLP-1R inv ag 8.9µM
COCCNC(=O)C(=O)Nc1ccc2nc3n(c(=O)c2c1)CCCCC3	none (no result: GLP1R ag, BRCA1 expr up, Integrin act MD)
COc1ccccc1NC(=O)Nc1ccc2c(c1)nnn2C	none
O=C(CN1CCN(Cc2ccc3c(c2)OCO3)CC1)N1CCc2[nH]c3ccc(F)cc3c2C1	GLP-1R inv ag 8.9µM
CC(C)Cn1c(SCC(=O)N2CCCc3ccccc32)nc2ccccc2c1=O	GLP-1R inv ag 2.5µM
COc1ccc(CCNCC(=O)Nc2ccc(C)c(S(=O)(=O)N(C)C)c2)cc1OC	none
Cc1ccc(-c2cc(N)n(-c3ccc(F)cc3)n2)cc1	BRCA1 expr up 5µM, Integrin act MD inconclusive
Cc1cc(Cl)c2oc(C(=O)N(C)C3CCOC3)c(C)c2c1 (configuration not stated)	BRCA1 expr up 2.5µM
COc1ccc(C(CNC(=O)c2ccc(C)c(S(=O)(=O)N3CCCCC3)c2)N(C)C)cc1OC (configuration not stated)	none
Cc1cc(C(=O)CN2C(=O)C(=O)N(CC(C)C)C2=O)c(C)n1C1CC1	BRCA1 expr up 3.16µM
CCCN(CCC)CCNC(=O)CN1C(=O)COc2ccc(S(=O)(=O)N3CCC(C)CC3)cc21	none (no result: Integrin act MD)
O=C(CSc1nc2ccccc2o1)Nc1nc2c(s1)CCCC2	GLP-1R inv ag 2.51µM
c1ccc(-c2nc3ccccn3c2NCc2ccc3c(c2)OCO3)cc1	GLP-1R inv ag inconclusive
Cc1ccccc1C(=O)Nc1cccc(C(=O)Nc2ccccc2C(=O)O)c1	Integrin act MD inconclusive
CCN(CC)S(=O)(=O)c1ccc(N2CCN(c3ccccc3OC)CC2)c(N)c1	GLP-1R inv ag 10µM
O=C1CN(C(=O)c2ccc(Br)o2)C(c2ccccc2)c2cc(F)ccc2N1 (configuration not stated)	GLP-1R inv ag 7.94µM
Cc1c(O)ccc2c1OC(C)(C)CC2	none (no result: GLP1R ag, HEK293 tox, GLP-1R inv ag, Integrin act MD)
CCN(CC)S(=O)(=O)c1cccc(NC(=O)CCNC(=O)NC23CC4CC(CC(C4)C2)C3)c1	GLP-1R inv ag 10µM
COC(=O)c1sc2nc3c(cc2c1N)COC(C)(C)C3	BRCA1 expr up 4.5µM
O=C(CN1C(=O)COc2ccc(S(=O)(=O)N3CCOCC3)cc21)N1CCN(c2ccccc2)CC1	none (no result: Integrin act MD)
CCc1ccc(CN(C)C(=O)c2cc(COc3ccc(OC)cc3Cl)on2)nc1	BRCA1 expr up 8.9µM, GLP-1R inv ag inconclusive
CCOC(=O)c1ccc(NC(=O)CSc2ncc(S(=O)(=O)c3ccc(C)c(Cl)c3)c(=O)[nH]2)cc1	none (no result: Integrin act MD)
Cc1ccc(S(=O)(=O)N2CCC(c3ccncc3)CC2)c(C)c1	none (no result: GLP1R ag, BRCA1 expr up, Integrin act MD)
COc1ccc(NC(=O)CN2C(=O)C(c3ccc(C)cc3)=NC23CCCCCC3)cc1Cl	GLP-1R inv ag 11µM (no result: GLP1R ag, BRCA1 expr up, Integrin act MD)
Cc1ccc2oc(-c3ccc(C)c(NC(=O)/C=C/c4ccc(Cl)cc4)c3)nc2c1	none (no result: Integrin act MD)
